Experimental data taken from PubChem BioAssay (NCI).
About 83,000 compounds went through this panel and 20% of them were active in at least one assay; those are over-represented in the sample as a whole.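 Negative percent growth values reflect cell death: -40 means 40% of the cells present at the start died, and -100 means all died.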 Unmarked numbers belong to inactive results. Active and inactive are the calls of the source. The calls were made as follows: active = growth percent below 10; inactive = the rest.

test system: SK-MEL-5 melanoma; assay: NCI-60 one-dose screen, 48 h (100 = growth as untreated, 0 = no growth, -100 = all killed); details: 10 µM unless noted

SMILES | growth
C=C(CNCCc1ccc(O)cc1)[C@@H]1CC[C@]2(COC3CCCCO3)CC[C@]3(C)[C@H](CC[C@@H]4[C@@]5(C)CCC(N)C(C)(C)[C@@H]5CC[C@]43C)[C@@H]12 (some centres undefined) | -97.9% (active)
Clc1ccc2c(NCCCN3CCN(c4nc(-n5ccnc5)nc5ccccc45)CC3)ccnc2c1 | -94.8% (active)
Cn1c(NCCc2ccc(O)c(O)c2)nc2c1c(=O)n(Cc1ccc(Cl)cc1)c(=O)n2C | 75.3%
CCN(CC)N=Nc1nn(C(=O)Nc2ccc(Cc3ccccc3)cc2)c2ccc(Cl)cc12 | 56.6%
COC(=O)c1ccc2oc(NC(=O)c3ccc(N4CCOCC4)c([N+](=O)[O-])c3)nc2c1 | 104%

test system: UACC-62 melanoma; assay: as above; details: 10 µM unless noted

SMILES | growth
OCCCCc1nccc2c1[nH]c1ccccc12 | 96.8%
CCCn1nc(-c2ccccc2)c2c(-c3ccccc3)onc2c1=O | 53.8%
Cc1cc(N(CCCNc2ccnc3cc(Cl)ccc23)Cc2ccccn2)nc(N2CCCC2)n1 | 95.1%
C=C(C)[C@@H]1CC[C@]2(CN)CC[C@]3(C)[C@H](CC[C@@H]4[C@@]5(C)CCC(N)[C@@](C)(CO)[C@@H]5CC[C@]43C)[C@@H]12 (some centres undefined) | -79.6% (active)
COc1ccc(-n2ncn(CCCCCCn3cnn(-c4ccc(OC)cc4)c3=O)c2=O)cc1 | 76.5%
O=C(NC1CCOCC1)c1ccc2c(c1)CN(c1ncc(Cc3cccc(-n4cccn4)c3)s1)CC2 | 64.5%
C=C(CNCCc1ccc(O)cc1)[C@@H]1CC[C@]2(COC3CCCCO3)CC[C@]3(C)[C@H](CC[C@@H]4[C@@]5(C)CCC(NCCO)C(C)(C)[C@@H]5CC[C@]43C)[C@@H]12 (some centres undefined) | -85.9% (active)
Cc1c(C(=O)O[C@H]2[C@@H]3[C@H](C)CC[C@H]3[C@]3(C)O[C@@]2(C2CCCCC2)C[C@H]3OC(=O)CO)ccc2ccccc12 | 61.3%
COc1ccc(Oc2nc(Nc3ccc(N4CCCCC4)nc3)ncc2NC(=O)c2cc(OC)cc(OC)c2)cc1 | 18.8%
O=C(Oc1ccc[nH]c1=O)c1cc([N+](=O)[O-])cc([N+](=O)[O-])c1 | 114%
Cc1cc(N2CCCCC2)nc(N(CCNc2ccnc3cc(Cl)ccc23)Cc2ccccn2)n1 | 67.5%
CCCCOc1ccc(NC(=O)n2nc(N=NN(C)C)c3ccc(Cl)cc32)cc1 | 86.4%
O=C1NN(C(=O)c2ccc(O)cc2)C(c2ccccc2)=N/C1=C\c1cn(-c2ccccc2)nc1-c1ccccc1 | 92.9%
COC(=O)/C(=C\c1ccc(OC)cc1)C(=O)N1c2ccccc2Sc2ccccc21 | 19.5%
COc1ccc(Oc2nc(Nc3ccc(N4CCOCC4)nc3)ncc2NC(=O)c2cc(OC)cc(OC)c2)cc1 | 69.3%
NC(=O)c1c(NC(=O)c2ccc(C(F)(F)F)cc2Cl)sc2c1CCC(=O)C2 | -74.7% (active)
O=C(NCCOCCOCCOCCNC(=O)c1cc2c(o1)C(=O)c1ccccc1C2=O)NC12CC3CC(CC(C3)C1)C2 | -93.6% (active)
COC(=O)c1ccc(CSc2nnc(-c3ccncc3)o2)cc1 | 97.5%
CCCc1nc2ccccn2c1Nc1ccc(C(=O)NO)cc1 | 82.7%
Fc1ccc(Nc2ccc3cc(OCCCN4CCOCC4)ccc3n2)cc1F | -19.8% (active)

SMILES | growth
C=C1c2c(C)nn(-c3ccc(S(N)(=O)=O)cc3)c2N(C)C23CC1C1(C)c4c(C)nn(-c5ccc(S(N)(=O)=O)cc5)c4N(C)C(C)(CC12)C3 (centres undefined) | 37.5%
C=C1c2c(C)nn(-c3ccc(NC(C)=O)cc3)c2N(C)C23CC1C1(C)c4c(C)nn(-c5ccc(NC(C)=O)cc5)c4N(C)C(C)(CC12)C3 (centres undefined) | 37%
C[C@@H]1CC[C@@H]2[C@@H]1[C@H](OC(=O)c1ccc3ccccc3c1)[C@]1(C3CCCCC3)C[C@@H](OC(=O)CO)[C@@]2(C)O1 | 73.6%
CC(C)(C)c1ccc(C(=O)Nc2sc3c(c2C(N)=O)CCC(=O)C3)cc1 | -36.7% (active)
N=c1ccn2c(n1)OC1C(O)C(CO)OC12 (centres undefined) | 43.9%
NC(=Nc1ccc(N)cc1)C(N)=Nc1ccc(N)cc1 | 104%
COc1ccc(/C=C(\C#N)n2nnc3cc(F)c(F)cc32)c(OC)c1OC | 58.6%
C=C1c2c(C)nn(-c3ccc(O)cc3)c2N(C)C23C[C@@H]1C1(C)c4c(C)nn(-c5ccc(O)cc5)c4N(C)C(C)(C[C@H]12)C3 (some centres undefined) | 32.7%
CSc1ccc(Cl)c(C(=O)Nc2sccc2C(N)=O)c1 | 81.1%
C=C1c2c(C)nn(-c3ccc(N)cc3)c2N(C)C23CC1C1(C)c4c(C)nn(-c5ccc(N)cc5)c4N(C)C(C)(CC12)C3 (centres undefined) | 77.1%
CC(=O)Nc1ccc2c(c1)Cc1c(F)cccc1-2 | 98.9%
C=C(C)[C@@H]1CC[C@]2(CNCCO)CC[C@]3(C)[C@H](CC[C@@H]4[C@@]5(C)CCC(N)[C@@](C)(CO)[C@@H]5CC[C@]43C)[C@@H]12 (some centres undefined) | -75.7% (active)
Cc1cnc(Nc2ccc(OCCN3CCCC3)cc2)nc1NCc1ccco1 | 86.9%
Cc1cc(N(CCCNc2ccnc3cc(Cl)ccc23)Cc2ccccn2)nc(N2CCOCC2)n1 | 106%
C=C(CNCCc1ccc(O)cc1)[C@@H]1CC[C@]2(COC3CCCCO3)CC[C@]3(C)[C@H](CC[C@@H]4[C@@]5(C)CCC(N)C(C)(C)[C@@H]5CC[C@]43C)[C@@H]12 (some centres undefined) | -87% (active)
Clc1ccc2c(NCCCN3CCN(c4nc(-n5ccnc5)nc5ccccc45)CC3)ccnc2c1 | 93.4%
Cn1c(NCCc2ccc(O)c(O)c2)nc2c1c(=O)n(Cc1ccc(Cl)cc1)c(=O)n2C | 82.7%
CCN(CC)N=Nc1nn(C(=O)Nc2ccc(Cc3ccccc3)cc2)c2ccc(Cl)cc12 | 8.7% (active)
COC(=O)c1ccc2oc(NC(=O)c3ccc(N4CCOCC4)c([N+](=O)[O-])c3)nc2c1 | 90.6%
